According to PubChem BioAssay AID588853 (National Center for Advancing Translational Sciences (NCATS), 2011):
Calls of active or inactive are those of the source.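 How the source made its calls: active means glucocerebrosidase seen by eye moving to lysosomes in immunostained patient skin cells after 5 µM compound; inconclusive means microscope result judged unclear; inactive means no movement seen.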

target: Lysosomal acid glucosylceramidase (Homo sapiens) (UniProt P04062); assay: qHTS for Activators of Human Glucocerebrosidase as a Potential Chaperone Treatment of Gaucher Disease: Fibroblast Translocation; conditions: Gaucher patient fibroblasts, GCase lysosomal translocation, immunofluorescence
Sequence (P04062 whole entry N409S): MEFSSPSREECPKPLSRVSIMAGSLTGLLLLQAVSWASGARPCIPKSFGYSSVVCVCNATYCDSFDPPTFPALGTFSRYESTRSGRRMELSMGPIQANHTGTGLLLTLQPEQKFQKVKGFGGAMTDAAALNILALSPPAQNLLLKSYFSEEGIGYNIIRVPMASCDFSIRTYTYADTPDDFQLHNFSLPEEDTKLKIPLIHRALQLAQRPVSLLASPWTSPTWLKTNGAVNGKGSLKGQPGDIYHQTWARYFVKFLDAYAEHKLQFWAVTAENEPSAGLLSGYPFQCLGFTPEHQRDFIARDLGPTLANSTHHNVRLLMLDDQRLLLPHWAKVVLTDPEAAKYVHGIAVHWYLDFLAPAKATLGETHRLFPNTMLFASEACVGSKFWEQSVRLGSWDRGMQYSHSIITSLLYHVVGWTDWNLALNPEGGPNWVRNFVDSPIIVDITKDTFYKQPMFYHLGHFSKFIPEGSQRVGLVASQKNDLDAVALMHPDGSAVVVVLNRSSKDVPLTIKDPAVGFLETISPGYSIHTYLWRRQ
Text: Glucocerebrosidase (GCase) catalyzes the hydrolysis of beta-glucocerebroside to glucose and ceramide in lysosomes. Mutations in the glucocerebrosidase gene result in Gaucher disease, an autosomal recessive lysosomal storage disorder. Many of the mutations encountered in patients with Gaucher disease are missense alterations that may cause misfolding, decreased stability and/or mistrafficking of this lysosomal protein. […] However, the enhancement of enzyme activity by the chaperone action of an enzyme inhibitor must be balanced against the direct inhibition of the enzyme. An enzyme activator could also function as a chaperone by binding to the enzyme and helping to correct its misfolding and mistrafficking. Activators for GCase have not yet been identified, and they may have better therapeutic potential than inhibitors. Therefore the discovery and development of chemical activators may provide a new strategy for the chaperone therapy. The probe that has been identified was tested in a chaperone translocation experiment in human fibroblasts. This assay attempts to quantitate translocated glucocerebrosidase protein in patient-derived fibroblasts following extended compound incubation. The fibroblasts tested in this experiment were homozygous either for N370S glucocerebrosidase or wildtype GCase. NIH Chemical Genomics Center [NCGC] […]

Compound | outcome
C#Cc1ccc(NC(=O)c2cnn3c(C)cc(C)nc23)cc1 | active; yes
CN(C(=O)CNC(=O)c1ccccc1OCC(=O)Nc1ccc(Br)cc1)c1ccccc1 | active; yes
